# Measured values as given in the supplement of paper PMC8728848.
# Many of the other results were omitted from the sample, so the strongest signals are more common in it than they were.
# B1: PfulAvr4 2 (Pseudocercospora fuligena) (protein)
# chain: HHHHHHDYKDDDDKAKPIKPFACPPKDFTTTKCQGPVDCLYANPLSCLGYIQCVCDDDACSTATPYAKSCPTGLAWVEKLKRCDGIKKSACPKKMYEGS
# Legend:
# Experiment in all cases: glycan array binding signal (z-score within array); higher = stronger binding
# Conditions in all cases: glycan notation: IUPAC condensed, linker removed
# [1] = target: Fuc(a1-2)Gal(b1-3)GalNAc(b1-3)Gal(a1-4)Gal(b1-4)Glc
# Outline: (§1)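 The binding signal is a Z-score computed within each array. Data were drawn from 3228 arrays in the Consortium for Functional Glycomics database, restricted to those with a known protein sequence. Scores were averaged over arrays of the same protein sequence at different concentrations or buffers, and over linkers, and negative values can be taken as non-binding.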
# [2] = target: Fuc(a1-2)Gal(b1-4)GlcNAc(b1-2)Man(a1-3)[Fuc(a1-2)Gal(b1-4)GlcNAc(b1-2)Man(a1-6)]Man(b1-4)GlcNAc(b1-4)[Fuc(a1-6)]GlcNAc
# Outline: as §1
# [3] = target: Fuc(a1-2)Gal(b1-4)[Fuc(a1-3)]GlcNAc(b1-2)[Fuc(a1-2)Gal(b1-4)[Fuc(a1-3)]GlcNAc(b1-4)]Man(a1-3)[Fuc(a1-2)Gal(b1-4)[Fuc(a1-3)]GlcNAc(b1-2)Man(a1-6)]Man(b1-4)GlcNAc(b1-4)GlcNAc
# Outline: as §1
# [4] = target: Fuc(a1-2)Gal(b1-4)[Fuc(a1-3)]GlcNAc(b1-3)Gal(b1-4)[Fuc(a1-3)]GlcNAc
# Outline: as §1
# Fuc(a1-2)Gal6S(b1-4)Glc = target: Fuc(a1-2)Gal6S(b1-4)Glc
# Outline: as §1
# [5] = target: Fuc(a1-2)[Gal(a1-3)]Gal(b1-4)GlcNAc(b1-6)GalNAc
# Outline: as §1
# [6] = target: Fuc(a1-2)[GalNAc(a1-3)]Gal(b1-3)GalNAc(a1-3)[Fuc(a1-2)]Gal(b1-4)GlcNAc
# Outline: as §1
# [7] = target: Gal(a1-4)Gal(b1-4)GlcNAc(b1-2)Man(a1-3)[Gal(a1-4)Gal(b1-4)GlcNAc(b1-2)Man(a1-6)]Man(b1-4)GlcNAc(b1-4)GlcNAc
# Outline: as §1
# Gal(b1-3)GlcNAc(b1-2)Man = target: Gal(b1-3)GlcNAc(b1-2)Man
# Outline: as §1
# [8] = target: Gal(b1-3)GlcNAc(b1-2)Man(a1-3)[GlcNAc(b1-4)][Gal(b1-3)GlcNAc(b1-2)Man(a1-6)]Man(b1-4)GlcNAc(b1-4)GlcNAc
# Outline: as §1
# [9] = target: Gal(b1-3)GlcNAc(b1-2)[Gal(b1-3)GlcNAc(b1-6)]Man(a1-6)[Gal(b1-3)GlcNAc(b1-2)Man(a1-3)]Man(b1-4)GlcNAc(b1-4)GlcNAc
# Outline: as §1
# [10] = target: Gal(b1-3)GlcNAc(b1-3)Gal(b1-4)Glc
# Outline: as §1
# [11] = target: Gal(b1-3)GlcNAc(b1-3)Gal(b1-4)GlcNAc
# Outline: as §1
# [12] = target: Gal(b1-3)[Fuc(a1-4)]GlcNAc
# Outline: as §1
# [13] = target: Gal(b1-4)GlcNAc(b1-2)Man(a1-3)[GlcNAc(b1-2)Man(a1-6)]Man(b1-4)GlcNAc(b1-4)GlcNAc
# Outline: as §1
# [14] = target: Gal(b1-4)GlcNAc(b1-2)Man(a1-3)[GlcNAc(b1-4)][Gal(b1-4)GlcNAc(b1-2)Man(a1-6)]Man(b1-4)GlcNAc(b1-4)GlcNAc
# Outline: as §1
# [15] = target: Gal(b1-4)GlcNAc(b1-2)Man(a1-3)[Man(a1-6)]Man(b1-4)GlcNAc(b1-4)GlcNAc
# Outline: as §1
# [16] = target: Gal(b1-4)GlcNAc(b1-2)[Gal(b1-4)GlcNAc(b1-4)]Man(a1-3)[Gal(b1-4)GlcNAc(b1-2)[Gal(b1-4)GlcNAc(b1-6)]Man(a1-6)]Man(b1-4)GlcNAc(b1-4)GlcNAc
# Outline: as §1
# [17] = target: Gal(b1-4)GlcNAc(b1-3)Gal(b1-4)GlcNAc(b1-2)[Gal(b1-4)GlcNAc(b1-3)Gal(b1-4)GlcNAc(b1-6)]Man(a1-6)[Gal(b1-4)GlcNAc(b1-3)Gal(b1-4)GlcNAc(b1-2)Man(a1-3)]Man(b1-4)GlcNAc(b1-4)GlcNAc
# Outline: as §1
# [18] = target: Gal(b1-4)GlcNAc(b1-3)Gal(b1-4)GlcNAc(b1-3)Gal(b1-4)GlcNAc(b1-3)Gal(b1-4)GlcNAc(b1-2)Man(a1-3)[Gal(b1-4)GlcNAc(b1-3)Gal(b1-4)GlcNAc(b1-3)Gal(b1-4)GlcNAc(b1-3)Gal(b1-4)GlcNAc(b1-2)Man(a1-6)]Man(b1-4)GlcNAc(b1-4)[Fuc(a1-6)]GlcNAc
# Outline: as §1
# [19] = target: Gal(b1-4)GlcNAc(b1-3)[GlcNAc(b1-6)]Gal(b1-4)GlcNAc
# Outline: as §1
# Gal3S(b1-3)GlcNAc = target: Gal3S(b1-3)GlcNAc
# Outline: as §1
# [20] = target: Gal3S(b1-4)[Fuc(a1-3)]Glc6S
# Outline: as §1
# GalNAc6S(b1-4)GlcNAc = target: GalNAc6S(b1-4)GlcNAc
# Outline: as §1
# [21] = target: GlcNAc(a1-4)Gal(b1-4)GlcNAc
# Outline: as §1
# GlcNAc(b1-3)Man = target: GlcNAc(b1-3)Man
# Outline: as §1
# [22] = target: GlcNAc6S(b1-3)Gal(b1-4)GlcNAc
# Outline: as §1
# [23] = target: Man(a1-2)Man(a1-3)[Man(a1-2)Man(a1-6)]Man(a1-6)[Man(a1-2)Man(a1-2)Man(a1-3)]Man
# Outline: as §1
# [24] = target: Neu5Ac(a2-3)Gal(b1-3)GalNAc
# Outline: as §1
# [25] = target: Neu5Ac(a2-3)Gal(b1-3)GalNAc(b1-3)Gal(a1-4)Gal(b1-4)Glc
# Outline: as §1
# [26] = target: Neu5Ac(a2-3)Gal(b1-3)GlcNAc(b1-2)Man(a1-3)[Neu5Ac(a2-3)Gal(b1-3)GlcNAc(b1-2)Man(a1-6)]Man(b1-4)GlcNAc(b1-4)GlcNAc
# Outline: as §1
# [27] = target: Neu5Ac(a2-3)Gal(b1-3)GlcNAc(b1-3)GalNAc
# Outline: as §1
# [28] = target: Neu5Ac(a2-3)Gal(b1-4)GlcNAc(b1-2)Man
# Outline: as §1
# [29] = target: Neu5Ac(a2-3)Gal(b1-4)GlcNAc(b1-2)[Neu5Ac(a2-3)Gal(b1-4)GlcNAc(b1-4)]Man(a1-3)[GlcNAc(b1-4)][Neu5Ac(a2-3)Gal(b1-4)GlcNAc(b1-4)Man(a1-6)]Man(b1-4)GlcNAc(b1-4)GlcNAc
# Outline: as §1
# [30] = target: Neu5Ac(a2-3)Gal(b1-4)GlcNAc(b1-3)Gal(b1-4)GlcNAc(b1-3)[Neu5Ac(a2-3)Gal(b1-4)GlcNAc(b1-3)Gal(b1-4)GlcNAc(b1-6)]GalNAc
# Outline: as §1
# [31] = target: Neu5Ac(a2-3)Gal(b1-4)[Fuc(a1-3)]GlcNAc(b1-3)GalNAc
# Outline: as §1
# [32] = target: Neu5Ac(a2-3)Gal6S(b1-4)GlcNAc
# Outline: as §1
# [33] = target: Neu5Ac(a2-6)Gal(b1-4)GlcNAc(b1-2)Man(a1-3)Man(b1-4)GlcNAc(b1-4)GlcNAc
# Outline: as §1
# [34] = target: Neu5Ac(a2-6)Gal(b1-4)GlcNAc(b1-3)Gal(b1-3)GlcNAc
# Outline: as §1
# [35] = target: Neu5Ac(a2-6)GlcNAc(b1-4)GlcNAc(b1-4)GlcNAc
# Outline: as §1
# [36] = target: Neu5Gc(a2-3)Gal(b1-4)GlcNAc
# Outline: as §1
binder,measurement,setting,value
B1,glycan array binding signal (z-score),[1],0.285
same,glycan array binding signal (z-score),[2],2.88
same,glycan array binding signal (z-score),[3],4.77
same,glycan array binding signal (z-score),[4],-0.355
same,glycan array binding signal (z-score),Fuc(a1-2)Gal6S(b1-4)Glc,-0.291
same,glycan array binding signal (z-score),[5],-0.178
same,glycan array binding signal (z-score),[6],3.28
same,glycan array binding signal (z-score),[7],1.43
same,glycan array binding signal (z-score),Gal(b1-3)GlcNAc(b1-2)Man,-0.279
same,glycan array binding signal (z-score),[8],8.86
same,glycan array binding signal (z-score),[9],-0.063
same,glycan array binding signal (z-score),[10],0.144
same,glycan array binding signal (z-score),[11],-0.311
same,glycan array binding signal (z-score),[12],-0.218
same,glycan array binding signal (z-score),[13],-0.331
same,glycan array binding signal (z-score),[14],-0.216
same,glycan array binding signal (z-score),[15],9.66
same,glycan array binding signal (z-score),[16],-0.113
same,glycan array binding signal (z-score),[17],4.76
same,glycan array binding signal (z-score),[18],-0.233
same,glycan array binding signal (z-score),[19],5.97
same,glycan array binding signal (z-score),Gal3S(b1-3)GlcNAc,-0.314
same,glycan array binding signal (z-score),[20],-0.272
same,glycan array binding signal (z-score),GalNAc6S(b1-4)GlcNAc,-0.276
same,glycan array binding signal (z-score),[21],-0.432
same,glycan array binding signal (z-score),GlcNAc(b1-3)Man,4.99
same,glycan array binding signal (z-score),[22],-0.273
same,glycan array binding signal (z-score),[23],-0.359
same,glycan array binding signal (z-score),[24],-0.292
same,glycan array binding signal (z-score),[25],-0.326
same,glycan array binding signal (z-score),[26],7.16
same,glycan array binding signal (z-score),[27],-0.01
same,glycan array binding signal (z-score),[28],5.08
same,glycan array binding signal (z-score),[29],-0.253
same,glycan array binding signal (z-score),[30],-0.158
same,glycan array binding signal (z-score),[31],0.545
same,glycan array binding signal (z-score),[32],-0.482
same,glycan array binding signal (z-score),[33],-0.224
same,glycan array binding signal (z-score),[34],-0.344
same,glycan array binding signal (z-score),[35],3.75
same,glycan array binding signal (z-score),[36],-0.214
